Data taken from PubChem BioAssay AID597 (National Center for Advancing Translational Sciences (NCATS), 2007).
Screen size: about 68,000 compounds; about 60 (0.09%) were called active. The call rests on the fitted dose curve; in most records, active means well fitted curve in the direction sought with a large enough effect; inconclusive means small, poorly fitted or top-dose-only effect; inactive means flat fitted curve, though single readings scatter. Only a sample is shown.

Assay: qHTS Assay for Epigenetic Modulators; further: % of control where 0% means no effect
Details: mouse C127i GFP locus derepression, cytometry, 30 h; series mostly up to 46.1 µM
Source text: NIH Molecular Libraries Screening Centers Network [MLSCN] NIH Chemical Genomics Center [NCGC] MLSCN Grant: 1 X01 MH079860-01 Assay Provider: Elisabeth D. Martinez, University of Texas SW Medical Center NCGC Assay Overview: The Locus Derepression assay detects the derepression of a GFP reporter that is stably integrated in a region of the genome of murine c127i mammary cells that is presumably silenced. GFP transcription in this construct is controlled by a CMV promoter, which normally is strong and constitutively active. However, this line was selected for lack of constitutive expression of the GFP protein. GFP production can be induced by incubating the cells with histone deacetylase or DNA methyltransferase inhibitors. Compounds that cause derepression of the locus to express GFP are identified by enumerating GFP positive cells using a laser-scanning microplate cytometer. For further details of this screen and follow-up characterization, see R.L. Johnson, W. Huang, A. Jadhav, C.P. Austin, J. Inglese, E.D. Martinez, A Quantitative High-Throughput Screen Identifies Potential Epigenetic Modulators of Gene Expression, Analytical Biochemistry (2008) 375(2):237-48.
NCGC Assay Protocol Summary: Two hundred and fifty cells in 5 uL per well were dispensed into black, clear-bottom 1536-well plates. Twenty-three nL compound was transferred to the assay plate and cells were incubated 30 hours at 37 C. Medium was removed, cells were washed two times with PBS, and GFP-positive cells were enumerated as fluorescent objects between the sizes of 20 to 120 um width and depth using an Acumen Explorer. Keywords: NIH Roadmap, MLSCN, MLI, MLSMR, qHTS, NCGC, qHTS, HDAC, DNMT, HAT, DNA methyltransferases, histone acetyl transferases, histone deacetylases

GFP derepression (activation), inactive:
COc1ccc(CNC(=O)C2CCN(S(=O)(=O)N3CCOCC3)CC2)cc1, COc1ccc(C(CC(=O)O)NC(=O)Cc2ccccc2)cc1 (stereo not drawn), COC(=O)c1ccc(N(CC(=O)NC2CCCC2)C(=O)CNC(=O)c2ccco2)cc1, COc1ccc2[nH]c3c(=O)n(Cc4ccco4)cnc3c2c1, CCCSc1nc2c(c(=O)n(C)c(=O)n2C)n1Cc1ccc(C)cc1, O=C(CN1CCN(C(=O)c2cccc(F)c2)CC1)Nc1ccccc1F, Cc1cc(N(C)C)cc(C)[n+]1[O-], O=C(c1cccc(F)c1)N1CCC2(CCCN(Cc3ccncc3)C2)CC1 0% [at 9.22 µM], O=c1[nH]c(=O)n([C@H]2C[C@H](O)[C@H](CO)O2)cc1Br, Cc1cccc(NC(=O)CSc2nc3c(c(=O)[nH]2)CCC3)c1C, Cc1nn(-c2ccccc2)c2[nH]c(C(F)(F)F)cc(=O)c12, COC(=O)c1cc(C(=O)OC)cc(N2C(=O)CC(N3CCN(c4ccccc4)CC3)C2=O)c1 (stereo not drawn), CSCCC(NS(=O)(=O)/C=C/c1ccccc1)C(=O)N1CCC(C)CC1 (stereo not drawn), C=CCc1cccc2cc(C(=O)OCC)c(=O)oc12, COC(=O)c1ccc(CSc2ccccc2C)o1, CCN(c1ccccc1)S(=O)(=O)c1cccc(C(=O)O)c1, COCCn1c(=O)c(-c2cccs2)nc2cnc(N3CCN(C)CC3)nc21 -2.7% [at 9.22 µM], CN(Cc1ccco1)c1ncncc1-c1ccoc1 3.4% [at 9.22 µM], CN/C(=C\[N+](=O)[O-])NCCSCc1csc(CN(C)C)n1, Cc1cccc(Cn2c(N3CCN(c4ccccc4)CC3)nc3c2c(=O)n(C)c(=O)n3C)c1, O=C(c1ccc(=O)[nH]c1)N(Cc1ccco1)C1(C(=O)NC2CCCCC2)CCCCC1, CCCCC(CC)C(=O)Nc1ccc(Cl)cn1 (stereo not drawn), O=C(Nc1ccccc1)N[C@H]1C[C@H](C(=O)O)Nc2cc(Cl)cc(Cl)c21, CC1(C)CC(=O)c2cc(OCC(=O)NCC3CCCO3)ccc2O1 (stereo not drawn), COc1ccccc1CN1CC2(CCN(S(=O)(=O)c3ccccc3)CC2)C1 -2.3% [at 9.22 µM], COc1ccc2[nH]c3cc4c(=O)c5cc(OC)ccc5[nH]c4cc3c(=O)c2c1 1.1% [at 9.22 µM], Oc1c(C(c2ccccn2)N2CCOCC2)ccc2cccnc12 (stereo not drawn), Cc1ccc(C(c2nnnn2C(C)(C)C)N2CCc3ccccc3C2)cc1 (stereo not drawn), CCOC(=O)C1(C(F)(F)F)N=C(N(C)C)OC(N(C)C)=N1, CCC[C@H]1C(=O)N2C(N(C)C)=Nc3ccc(C)cc3N2C1=O, Cc1cc(N2CCCCC2)nc2ccc(Cc3ccc4nc(N5CCCCC5)cc(C)c4c3)cc12 -2.2% [at 9.22 µM], CCOCC(=O)Nc1cc(OC)c(Cl)cc1OC, COCc1nc2ccccc2n1Cc1ccccc1Br, O=C(NC1CCCCC1)n1c(=O)oc2cc(S(=O)(=O)N3CCCCC3)ccc21, COCCn1c(=O)c(-c2cccs2)nc2cncnc21 2.3% [at 9.22 µM], O=C(COC(=O)c1ccc2c(c1)OCCO2)NCc1ccccc1, Cc1ccccc1-c1nc(N(C)Cc2ccco2)c2ccccc2n1 -2.9% [at 9.22 µM], COCCn1c(=O)c(-c2ccc(OC)cc2)nc2cnc(Oc3cccc(Cl)c3)nc21 -2.7% [at 9.22 µM], O=c1c(-c2ccc(F)cc2)nc2cnc(N3CCOCC3)nc2n1-c1ccccc1 2.3% [at 9.22 µM], NC(=O)C1(N2CCCCC2)CCN(C(=O)c2ccc(C#Cc3ccccc3)o2)CC1, Nc1ccc(-c2nnc(-c3ccc(-c4ccccc4)cc3)o2)cc1, COc1ccc(Cl)cc1NC(=O)C1CC(=O)N(c2ccc(F)cc2)C1 (stereo not drawn), CC1C(c2ccccc2)=[N+]([O-])C2(CCCC2)N1O (stereo not drawn), S=c1c2[nH]cnc2ncn1CCSc1ncnc2nc[nH]c12 3.4% [at 9.22 µM], CN1CCN(c2ncncc2-c2ccc(C(=O)N(C)C)cc2)CC1 -2.3% [at 9.22 µM], CCCCCNC(=O)Cc1ccc(OC)cc1, COC(=O)c1ccc(CSc2nncn2C)cc1, CC(C)(C)NC(=O)NC(=O)COC(=O)Cn1c(C(F)(F)F)nc2ccccc21, CC(C)[C@H](CO)Nc1nc(Nc2cc(N)cc(Cl)c2)c2ncn(C(C)C)c2n1, C[C@@H](N)[C@@H](C)Cc1ccccc1 0% [at 9.22 µM], Cc1cc(NC(=O)CCC(=O)N(c2ccccc2)C(C(=O)NC2CCCC2)c2ccncc2)no1 (stereo not drawn), COc1ccc(C(=O)N2CCC3(CCCN(C(c4ccccc4)c4ccccc4)C3)CC2)cc1 -2.3% [at 9.22 µM], COc1ccc(-c2cc(C(F)(F)F)n3nc(C(=O)N4CCOCC4)c(Cl)c3n2)cc1, O=C(CS(=O)(=O)c1cn(Cc2cccc(F)c2)c2ccccc12)N1CCCCC1, O=C(O)c1ccc(COc2c(F)c(F)cc(F)c2F)o1, Cc1ccc(Oc2nc3ccccc3n3c(C)nnc23)cc1, CCC(c1nnnn1C1CCCC1)N1CCN(C(=O)c2ccco2)CC1 (stereo not drawn), O=C(COc1ccc(F)cc1)N(CC1=CCS(=O)(=O)C1)c1ccccc1, Cc1ccc(S(=O)(=O)N2CCC(C(=O)N[C@@H](C)C(=O)NCCc3ccccc3)CC2)cc1, O=C(N1CCOCC1)N1CCOCC1, CC(C)Cc1nc(N2CCOCC2)c(C#N)c2c1CCC2, CCCCCCCCCCCC(=O)O[C@H](CC(=O)O)C[N+](C)(C)C, Cc1noc(C)c1-c1nc(Nc2ccccc2)c2ccccc2n1 -2.9% [at 9.22 µM], O=C(O)c1nn(-c2ccc(Cl)cc2)c2c1C(=O)c1ccccc1C2=O 4.5% [at 9.22 µM], Fc1ccccc1OCCCCn1cncn1, O=[n+]1c2c(n([O-])c3cc(Br)ccc31)CCC2, COC(=O)[C@H]1[C@H]2C[C@H]3c4[nH]c5ccccc5c4CCN3C[C@@H]2CC[C@@H]1O, CCOC(=O)c1cc2occc2n1CC(=O)N1CCN(C(=O)c2ccco2)CC1, Cc1cc2c(cc1C)NC1=C(N2)O[C@H](c2c[nH]c3ccc(COc4ccccc4)cc23)C1=O 2.2% [at 9.22 µM], NC(=NC(=O)c1ccccc1)C1=C(O)CCC1=O, COc1ccc(-n2c(SC)nc(O)cc2=O)cc1, O=C(CSc1ncccn1)NC(=O)NCc1ccccc1, NCCCNCCCCN(CCCN)/[N+]([O-])=N/O, Cn1cccc1C(=O)N1CCC[C@@]2(CCN(Cc3nccs3)C2)C1 4.6% [at 9.22 µM], COCCn1c(=O)c(-c2ccccc2)nc2cnc(N3CCOCC3)nc21 -2.7% [at 9.22 µM], Cn1c(=NC(=O)CSCC(=O)N2CCOCC2)sc2ccccc21, Cc1ccc2[nH]c(=O)c(COC(=O)c3ccccn3)cc2c1, CCOC(=O)c1[nH]c2ccc(C)cc2c1N=C(C)N(C)C, Cc1cc(C(=O)CC#N)c(C)n1CC(F)(F)F, Cc1ccc(NC(=O)c2cccc(N(C)C)c2)cc1NC(=O)c1ccc(O)cc1, CCON=C1C(C)(C)C(C)(C)C(C)(C)C1(C)C 6.6% [at 9.22 µM], Cc1ccc(S(=O)(=O)N(C)CC(=O)N2CCc3ccccc32)cc1, COc1cccc(-c2cc(NCCc3c[nH]c4ccc(OC)cc34)ncn2)c1 5.1% [at 9.22 µM], CC(C)c1ccc2c(c1)c(SC(C)(C)C)c(CC(C)(C)C(=O)O)n2Cc1ccc(Cl)cc1, C#CCCCCCCCCCCCCCCCC(=O)O, N#CCCn1c(=O)c(-c2cc(F)cc(F)c2)nc2cnc(Oc3ccccc3)nc21 -4.9% [at 9.22 µM], CCOc1cccc(NC(=O)CC#N)c1, O=C1c2ccccc2C(Nc2ccc3c(c2)OCCO3)N1Cc1ccco1 (stereo not drawn), CCNCCCNCCCNCCCNCC, N#CC1=C(SCc2ccccc2)NC(=O)C(C#N)C12CCCC2 (stereo not drawn), O=C(c1cccc(F)c1)N1CCC2(CC1)CCN(c1ccccc1)CC2 -1.6% [at 9.22 µM], COc1ccc(OCC(=O)OCC(=O)Nc2ccc(S(=O)(=O)N3CCCCC3)cc2)cc1, O=S(=O)(O)c1ccc(O)c2ncccc12.O=S(=O)(O)c1ccc(O)c2ncccc12.[Zn] 2.3% [at 9.22 µM], Cc1cccc(CNc2ccnc(-c3cccnc3)n2)c1 0% [at 9.22 µM], N#CCCN1CCN(S(=O)(=O)c2ccc(S(=O)(=O)NC3CCCCC3)cc2)CC1, Cc1ccc(-c2nn(CC(C)(C)C)c3ncnc(N)c23)cc1, CCn1c(Cc2ccccc2)nnc1SCC(=O)Nc1ccccc1, CCc1c(C)[nH]c(=S)c(C#N)c1C, COc1ccc(C)cc1NC(=O)CSc1nc(SC)ns1, CN(C)c1cc[n+](Cc2ccccc2)cc1, Nc1nnc(C2CCCC2)s1, CN(c1nc2ccccc2n2c(-c3ccco3)nnc12)S(=O)(=O)c1ccccc1, CN1CCN(CC(O)COCc2ccc3c(c2)OCO3)CC1 (stereo not drawn)
